Most compounds without a hit are left out; they make up all but 10% or so of the library.
G9a block: blocks human histone lysine methyltransferase G9a. Q96KQ7. G9a H3K9 monomethylation, AlphaScreen, 2 h. Potency, µM (highest dose often 102 µM), without a hit: at the highest dose activity, negative = inhibition, usual class: inhibitors. actives 8.8% (n = 350,000); note: potency is the fitted concentration of half-maximal effect; % is set by controls: 0 for no effect and ±100 for the full control effect; nearly all actives have a fitted effect of over 75% in size
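Step 1: enzyme (final 20 nM) with compound, 15 min RT. Step 2: substrate peptide 500 nM and SAM 20 uM, 2 h RT. Step 3: anti-H3K9me1 antibody and AlphaScreen beads, 10 min, then plate read.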
HP1b chromo inh: blocks HP1-beta chromodomain binding to methylated histone tails; AID 540317; actives 0.56% (n = 390,000); P83916; Potency, µM (doses to about 114 µM), without a hit: at the highest dose activity change, negative = inhibition, hits mostly inhibitors; AlphaScreen HP1-beta / biotin-H3K9me3 peptide binding; note: potency is the fitted concentration of half-maximal effect; nearly all actives have a fitted effect of over 70% in size
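HP1-beta protein (50 nM final) preincubated 30 min at room temperature with biotinylated H3(1-18)K9me3 peptide (50 nM) in PBS pH 7.4, 0.01% Tween-20, then compound added for 30 min. AlphaScreen streptavidin donor/nickel chelate acceptor beads (10 ug/mL final), 30 min dark, luminescence read.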
JMJD2A Tudor inh: JMJD2A Tudor domain (human) inhibition; AlphaScreen JMJD2A-Tudor / H3K4me3 peptide binding; O75164; Potency, µM (highest dose often 114 µM), for the others: at the top dose activity change, negative = inhibition, usual class: inhibitors; actives 4.4% (n = 390,000); note: potency is the fitted concentration of half-maximal effect; % is set by controls: 0 for no effect and ±100 for the full control effect; nearly all actives have a fitted effect of over 50% in size
BAZ2B inh: blocks human BAZ2B | AID 504333 | Potency, µM (doses to about 114 µM), for the others: top-dose activity change, negative = inhibition, most hits filed as inhibitors | AlphaScreen BAZ2B-H3K14Ac peptide displacement | actives 4.4% (n = 360,000); note: potency is the fitted concentration of half-maximal effect; % is set by controls: 0 for no effect and ±100 for the full control effect; nearly all actives have a fitted effect of over 60% in size
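Complex of BAZ2B and biotin-H3K14Ac (50 nM apiece) forms over 30 min at RT, then faces library compounds up to 110 uM for another 30 min; AlphaScreen beads added, 20 min dark incubation, luminescence read.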
CtBP-E1A inh: blocks the CtBP interaction with E1A; AlphaScreen GST-E1A/His-CtBP binding, 1536-well; active compounds read low; activity change, % (test concentration not listed); actives 0.49% (n = 340,000); in the data active = activity change below about -65%; inconclusive = mostly about -30% to -63%; note: % is set by controls: 0 for no effect and ±100 for the full control effect
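GST-E1A and His-tagged CtBP (125 nM each as 5X stock) were preincubated with pin-transferred compound for 2 h at 37 °C in the dark, then glutathione donor and nickel acceptor beads were added for 1 h before AlphaScreen reading.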
Six1-Eya2 inh: Six1/Eya2 interaction inhibition; AlphaScreen GST-Six1/His-Eya2 binding, biochemical; active compounds read low; activity change, % (no concentration beside the values); actives 0.56% (n = 360,000); AID 651725; in the data active = activity change below about -65%; inconclusive = mostly about -30% to -63%; note: % is set by controls: 0 for no effect and ±100 for the full control effect
Target sequence (O00167 whole entry, looked up): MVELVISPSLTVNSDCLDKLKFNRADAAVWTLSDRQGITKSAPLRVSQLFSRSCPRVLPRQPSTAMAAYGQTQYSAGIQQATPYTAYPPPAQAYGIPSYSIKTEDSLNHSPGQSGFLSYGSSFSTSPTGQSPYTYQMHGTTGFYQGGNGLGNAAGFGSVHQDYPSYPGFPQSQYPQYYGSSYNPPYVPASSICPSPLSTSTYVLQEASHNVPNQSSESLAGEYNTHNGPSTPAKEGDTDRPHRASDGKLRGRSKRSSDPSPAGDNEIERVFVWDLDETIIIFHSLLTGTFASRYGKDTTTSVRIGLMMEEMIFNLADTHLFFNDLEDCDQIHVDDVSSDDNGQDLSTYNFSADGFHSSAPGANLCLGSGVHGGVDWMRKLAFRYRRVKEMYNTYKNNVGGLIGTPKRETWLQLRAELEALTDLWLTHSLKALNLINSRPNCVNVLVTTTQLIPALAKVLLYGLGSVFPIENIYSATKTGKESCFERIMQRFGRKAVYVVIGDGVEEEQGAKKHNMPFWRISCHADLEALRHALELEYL
Target sequence (Q15475 whole entry, looked up): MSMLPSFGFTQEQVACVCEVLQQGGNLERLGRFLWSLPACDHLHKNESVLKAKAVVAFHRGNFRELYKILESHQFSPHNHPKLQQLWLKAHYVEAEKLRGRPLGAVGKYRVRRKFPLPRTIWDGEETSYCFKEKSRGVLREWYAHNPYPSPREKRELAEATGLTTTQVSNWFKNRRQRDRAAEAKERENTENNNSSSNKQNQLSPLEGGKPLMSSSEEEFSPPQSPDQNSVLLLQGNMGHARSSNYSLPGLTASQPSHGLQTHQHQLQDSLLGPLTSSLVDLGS
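Homogeneous AlphaScreen proximity assay pairing GST-Six1 with His-tagged Eya2 (added as 5X mix: 250 nM and 500 nM) in 50 mM Tris pH 8.0, 300 mM NaCl, 1 mM TCEP. Glutathione donor and nickel acceptor beads; 1 h, 37 °C, dark.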
Starred values were filed as active, the others as inactive; ? = inconclusive; / = no result given; [ ] = dose if it differs, or a comment. Unless noted, calls come from the whole dose curve; as a rule, active = well fitted inhibition curve with a large enough effect; inconclusive = small, poorly fitted or top-dose-only effect; inactive = no such curve, though single readings can be large or run the other way.

SMILES | G9a block | HP1b chromo inh | JMJD2A Tudor inh | BAZ2B inh | CtBP-E1A inh | Six1-Eya2 inh
CCOC(=O)c1c(NC(=O)CCc2ccc(CC)o2)sc(C)c1C | 28µM* | 1% | -7% | 25% | 9 | 12
CCOc1ccc(NC(=S)/C(=C(\[O-])c2ccc(C)c([N+](=O)[O-])c2)[n+]2ccccc2)cc1 | ? | -29% | -36% | ? | -24 | -17
COc1cccc(OCCCCn2c(-c3ccc(Cl)cc3)nc3ccccc3c2=O)c1 | 19%[59 µM] | 100% | 36% | 84% | / | /
CCOC(=O)N1CCN(c2c(NCCCN(CC)c3cccc(C)c3)c(=O)c2=O)CC1 | 14µM* | -17% | -24% | 1% | -9 | -19
Cc1ccc(NC(=O)CN2C(=O)N/C(=C/c3ccco3)C2=O)cc1 | 0%[0.0925 µM] | 5% | -33% | -7% | -1 | -14
Cc1ccc(/C=C2\SC(=S)N(/N=C/c3cc([N+](=O)[O-])ccc3O)C2=O)o1 | 6.3µM* | 45µM* | 56µM* | 11µM* | -93* | -89*
COC(=O)/C(=N/Nc1cccc(C)c1)N1CCCc2ccccc21 | ? | 28% | -3% | ? | -5 | -2
Cc1cccc(-c2nc3c(cnn3-c3ccccc3)c(=O)n2-c2cccc(Cl)c2)c1 | ? | 3% | -18% | -16% | / | /
CCc1nnc(SCc2ccc(F)cc2Cl)c2cc3sccc3n12 | -16%[59 µM] | 45% | -6% | -12% | / | /
COC(=O)c1c(C)oc2c1cc(NS(=O)(=O)c1ccc(C(=O)O)cc1)c1ccccc12 | 35µM* | 1% | -32% | ? | -12 | -27
CN(C)/C=N/c1sc2c(c1C(N)=O)CCCC2 | -10% | 9% | -15% | ? | -1 | -13
CCC(=O)N1CCc2cc(S(=O)(=O)CCC(=O)Nc3ccc(F)c(F)c3)ccc21 | 5% | 22% | -23% | 56µM* | -1 | 11
c1ccc(Cc2nnc3n2N=C(c2ccccc2)CS3)cc1 | -40%[59 µM] | 18% | -19% | -35% | 0 | -1
O=[N+]([O-])c1ccc(O)c(-c2nc(-c3ccccc3)c(-c3cccs3)[nH]2)c1 | 35%[0.501 µM] | ? | 45µM* | 35µM* | -6 | -2
Cc1ccc(S(=O)(=O)N/N=C/c2cccc3c2OCCO3)cc1 | 10µM* | 13% | -17% | -6% | -1 | 7
Cc1ccc(-n2ncc3c(N4CCN(Cc5ccccc5)CC4)ncnc32)cc1Cl | 11%[59 µM] | 28% | -20% | 1% | / | /
CCCCCC(=O)NC(=S)Nc1cccc(C(C)=O)c1 | 3%[59 µM] | 34% | 2% | 9% | 1 | 4
Cc1cccc(C)c1Nc1c(-c2ccccn2)nc2ccccn12 | 40µM* | ? | 45µM* | 25µM* | / | -84*
Cc1ccc(OCCNC(=O)CNC(=O)Cc2cccc3ccccc23)cc1 | / | 17%[57 µM] | -2%[57.1 µM] | / | / | /
Cc1cc(C)cc(NC(=O)c2cc3c(=O)n(Cc4ccco4)ccc3nc2C)c1 | 2%[59 µM] | 35% | -5% | -2% | / | /
Clc1ccc(CN2CCc3nc(Nc4ccc5c(c4)OCCO5)ncc3C2)cc1 | -29%[12.7 µM] | -22% | 28µM* | 18µM* | / | /
O=C(Nc1cccc(Cl)c1Cl)c1ccc2c(c1)N(Cc1cccc(Cl)c1)C(=O)c1ccccc1S2(=O)=O | 37%[59 µM] | 63% | -9% | 15% | / | /
CSc1nc(=O)n2cccc(C)c2n1 | -4%[12.7 µM] | 58% | -12% | -4% | 40 | -19
COc1ccc(CCn2c(C)cc(C(=O)COC(=O)c3cnc(C)cn3)c2C)cc1 | 50µM* | 35% | -31% | ? | 0 | -10
NCCc1nnc(SCC(=O)c2ccc(Cl)cc2)o1 | ? | 18% | -3% | -17% | -3 | 3
SMILES | G9a block | HP1b chromo inh | JMJD2A Tudor inh | BAZ2B inh | CtBP-E1A inh | Six1-Eya2 inh
CCc1ccc(CNC(=O)c2c3c(nc4ccccc24)C(=O)N(C2CCCCC2)C3)cc1 | -3%[59 µM] | 16% | ? | ? | / | /
COc1ccc(CCNC(=O)CCCn2c(=O)c3ccccc3n(CC(=O)Nc3c(C)cc(C)cc3C)c2=O)cc1OC | 8%[59 µM] | 27% | -4% | -24% | / | /
COc1ccc(C(=O)NCC(c2ccco2)N2CCc3ccccc32)c(OC)c1 (stereo not drawn) | 23%[2.33 µM] | -11% | -23% | ? | -6 | -21
CCn1c(=O)c2sccc2n2c(CCC(=O)Nc3ccc(C(C)C)cc3)nnc12 | -5%[59 µM] | 16% | -21% | 3% | / | /
CCc1ccc(CN(C)CC(O)COc2cccc3ccccc23)cc1 (stereo not drawn) | 22µM* | ? | 2.5µM* | -29% | -8 | -5
COc1c(Cl)cc(Cl)cc1CNCCNCCO | / | 37% | ? | -11% | 3 | 2
COc1ccc(-c2[nH]ncc2N=Nc2ccccc2)cc1 | 50µM* | ? | 28µM* | 35µM* | ? | -19
Cc1sc2ncnc(Sc3ccccc3C(=O)Nc3ccc(Br)cc3)c2c1C | 8.9µM* | ? | ? | 27% | 1 | 0
N=c1n(CCN2CCCCC2)c2ccccc2n1CC(=O)c1ccc(Cl)c(Cl)c1 | / | 1% | -28% | 32µM* | 25 | 26
CN(CCc1ccccn1)c1ccccc1 | / | -20% | -29% | / | -14 | -24
CC(=O)c1ccc(-c2ccc(C(=O)Nc3nc(-c4ccccn4)cs3)o2)cc1 | / | -3% | -34% | / | -79* | -69*
O=C(CSc1nn(-c2ccccc2)c(=S)s1)NC(=O)NCc1ccco1 | 14µM* | 8% | -28% | ? | -3 | -4
COc1cccc(CNC(=O)C23CN(Cc4ccccc4)CC2C(c2ccc([N+](=O)[O-])cc2)=NO3)c1 (stereo not drawn) | 71µM* | 14% | ? | -37% | -27 | -24
COCc1nnc(NC(=O)c2ccc(NC(=O)C(C)C)cc2)s1 | 11%[59 µM] | 33% | -4% | 7% | 6 | 0
COc1ccc(NC(=O)c2cnn(-c3ccc(C)cc3)c2-n2cccc2)cc1Cl | -24%[59 µM] | 3% | -21% | -30% | / | /
COc1ccc(N2CCN(C(=O)CSc3nc4c(c(=O)n(C)c(=O)n4C)n3C(C)C)CC2)cc1 | 50µM* | 3% | -22% | -9% | 15 | 1
Cc1cc(N/N=C/c2ccc(O)cc2O)nc(-n2nc(C)cc2C)n1 | 51%[59 µM] | 4% | -32% | -5% | -80* | -70*
Cc1ccccc1NC(=O)CN1C(=S)NC(C)(C)CC1C (stereo not drawn) | 18µM* | -9% | -3% | 4% | 14 | 1
COCCN1CCc2c(C)nc3c(-c4ccc(OC)c(OC)c4)cnn3c21 | 79µM* | 34% | -7% | -5% | -16 | -16

From PubChem BioAssay
